Source: PubChem BioAssay
Most compounds without a hit are left out; they make up all but 2% or so of the library.
Abeta rescue = A-beta toxicity reversal in yeast. Potency, µM (highest dose often 46.1 µM), most hits filed as activators. yeast expressing A-beta42, growth rescue, OD600, 48 h; response scale: 0% DMSO, 100% iron-clioquinol control. actives 0.063% (n = 410,000); note: potency is the fitted concentration of half-maximal effect; nearly all actives have a fitted effect of over 55% in size
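Growth rescue measured by 600 nm absorbance after 48 h yeast culture at 30 C with compound. Values normalized between DMSO and an equimolar ferric chloride plus clioquinol control.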
FUS yeast rescue = FUS proteinopathy suppression in yeast; S. cerevisiae FUS-expressing, growth rescue, OD600, 24 h; Potency, µM (doses to about 76.6 µM), most hits filed as activators; actives 0.24% (n = 390,000); AID 1347120;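 note: potency is the fitted concentration of half-maximal effect; plate controls were DMSO vehicle for no effect and reference control for full effect; nearly all actives have a fitted effect of over 55% in size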
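Steps: raffinose overnight preculture; dilution to OD 0.005 in 2% galactose minimal medium; compound addition (concentration series); 24hr at 30C, 99% humidity; absorbance read at 600 nm.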
LDHA inh = inhibitors of human lactate dehydrogenase A | activity change, % (values are at about 110 or 230 µM) | actives 0.15% (n = 480,000) | purified LDHA, NADH/diaphorase-resazurin fluorescence; stronger effect = lower value; in the data active = activity change below about -30%; inconclusive = mostly about -25% to -30%;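 note: plate controls were DMSO wells for no effect and wells without enzyme for full effect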
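Enzyme activity of human lactate dehydrogenase 5 (2 nM; 0.06 mM NADH, 0.2 mM pyruvate, 5 min, RT) is measured via a resazurin/diaphorase fluorescence readout of residual NADH.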
aSyn rescue = inhibitors of alpha-synuclein toxicity in yeast; Yeast expressing alpha-synuclein, growth rescue, BacTiter-Glo, 24 h; Potency, µM (top dose mostly 46.1 µM), for inactives: top-dose growth rescue (activation), hits mostly activators; actives 0.14% (n = 370,000); AID 652106; note: potency is the fitted concentration of half-maximal effect; % of control where 0% means no effect; nearly all actives have a fitted effect of over 65% in size
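Rescue of yeast growth: cells expressing toxic alpha-synuclein, induced in galactose at OD600 0.02, incubated with compound 24 h at 30 C. ATP luminescence quantified growth; inhibitors of toxicity appear as activators.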
TDP43 rescue = inhibitors of TDP-43 toxicity in yeast | Potency, µM (doses to about 46.1 µM), without a hit: at the top dose growth rescue (activation), hits mostly activators | TDP-43 expressing yeast growth rescue, BacTiter-Glo, 24 h | actives 1.8% (n = 410,000); note: potency is the fitted concentration of half-maximal effect; % of control where 0% means no effect; nearly all actives have a fitted effect of over 50% in size
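In this qHTS, compounds that restore growth of yeast expressing TDP-43 appear as activators. Cells (OD600=0.02, galactose medium, raffinose-pregrown) are incubated with compound 24 hr at 30 deg C and growth is quantified by BacTiter-Glo.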
IDH1 R132H inh = inhibitors of human mutant IDH1 R132H; AID 602179; IDH1-R132H enzyme, NADPH consumption, diaphorase/resazurin fluorescence; actives 0.093% (n = 390,000); Potency, µM (titrated, usually from 76.6 µM), inactives show at the top dose activity change, negative = inhibition, hits mostly inhibitors; note: potency is the fitted concentration of half-maximal effect; % is set by controls: 0 for no effect and ±100 for the full control effect; nearly all actives have a fitted effect of over 65% in size
Target sequence (O75874 whole entry R132H, stated change not applied): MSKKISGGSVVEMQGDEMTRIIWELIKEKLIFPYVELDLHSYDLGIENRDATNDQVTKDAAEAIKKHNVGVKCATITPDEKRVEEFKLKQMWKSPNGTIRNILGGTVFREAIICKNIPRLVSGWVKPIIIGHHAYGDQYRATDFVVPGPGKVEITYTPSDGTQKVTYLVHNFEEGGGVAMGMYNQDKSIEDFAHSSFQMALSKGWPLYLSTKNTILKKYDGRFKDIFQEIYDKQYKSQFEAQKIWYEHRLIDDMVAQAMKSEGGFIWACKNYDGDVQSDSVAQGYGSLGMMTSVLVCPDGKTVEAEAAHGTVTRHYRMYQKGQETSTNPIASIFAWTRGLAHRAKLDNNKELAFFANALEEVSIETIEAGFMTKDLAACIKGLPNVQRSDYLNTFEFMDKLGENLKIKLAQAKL
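IDH1-R132H (0.5 ug/mL) preincubated 30 min with compound, then NADPH (0.016 mM) and alpha-KG (2 mM) added; 80 min at RT, pH 7.5. Remaining NADPH coupled via diaphorase/resazurin to fluorescence (540/590 nm); concentration-response curves normalized to no-enzyme control.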
Starred values were filed as active, the others as inactive. Unless noted, calls come from the whole dose curve; as a rule, active = well fitted curve in the direction sought with a large enough effect; inconclusive = small, poorly fitted or top-dose-only effect, or another doubt; inactive = no such curve, though single readings can be large; an effect the other way counts as inactive or inconclusive.

What do the screens show for `Cc1ccc2nc(NC(=O)CCn3c(=O)sc4ccccc43)sc2c1`?
Abeta rescue: inactive; FUS yeast rescue: inactive; LDHA inh: -7; aSyn rescue: -5%; TDP43 rescue: 20µM*; IDH1 R132H inh: 0%

Results for O=C1CCCC2=C1C(c1ccccc1F)n1nc(SCc3ccc(C(=O)O)cc3)nc1N2 (configuration not stated) ?
LDHA inh: 0

What do the screens show for `CCCOc1ccc(N/C=C/C(=O)c2ccc(OC)c(OC)c2)cc1`?
Abeta rescue: inactive; FUS yeast rescue: inactive; LDHA inh: 4; aSyn rescue: 16%; TDP43 rescue: 6%; IDH1 R132H inh: 5%

What do the screens show for `Cc1ccc(C(=O)c2cn(Cc3ccccc3)c3nc(C)ccc3c2=O)cc1`?
Abeta rescue: inactive; FUS yeast rescue: inactive; LDHA inh: -2; TDP43 rescue: 11µM*; IDH1 R132H inh: -12%

Results for COc1ccc(N2C(=O)CC(Sc3nnc(-c4ccccc4)o3)C2=O)cc1 (configuration not stated) ?
Abeta rescue: inactive; FUS yeast rescue: inactive; LDHA inh: 0; TDP43 rescue: 11µM*; IDH1 R132H inh: -2%

How did COc1ccc(C)cc1NC(=O)c1ccc2c(SCC(=O)O)c3c(nc2c1)CCCC3 do in these assays?
Abeta rescue: inactive; FUS yeast rescue: inactive; LDHA inh: -10; aSyn rescue: -6%; TDP43 rescue: -11%; IDH1 R132H inh: 0%

How did CCOC(=O)c1sc2nc(CC(=O)OC)nc(NCc3ccco3)c2c1C do in these assays?
Abeta rescue: inactive; LDHA inh: 3; aSyn rescue: 4%; TDP43 rescue: 20%; IDH1 R132H inh: 4%

Results for NC(=O)C1CCN(C2=C(Cl)C(=O)c3ccccc3C2=O)CC1 ?
Abeta rescue: inactive; FUS yeast rescue: inactive; LDHA inh: 58; aSyn rescue: -4%; TDP43 rescue: 13µM*; IDH1 R132H inh: 25%

Results for CCOc1ccc2c(c1)c1nnc(SCC(=O)NC3CC3)nc1n2C ?
Abeta rescue: inactive; FUS yeast rescue: inactive; LDHA inh: -2; aSyn rescue: -3%; TDP43 rescue: -18%; IDH1 R132H inh: -2%

How did O=[N+]([O-])c1ccc(N2CCN(C(=S)NCc3ccc(Cl)cc3)CC2)cc1 do in these assays?
Abeta rescue: 5.6µM*; FUS yeast rescue: inactive; LDHA inh: -9; aSyn rescue: 23%; TDP43 rescue: inconclusive; IDH1 R132H inh: 16%

Results for Cc1ccc(Cc2c(C3CCCCC3)nc3cc(C)c(Br)c(C)n23)cc1 ?
Abeta rescue: inactive; FUS yeast rescue: inactive; LDHA inh: -2; aSyn rescue: -1%; TDP43 rescue: 7%

Results for Cc1cccc(C)c1Nc1n[nH]c(=S)s1 ?
Abeta rescue: inactive; FUS yeast rescue: inactive; LDHA inh: -2; aSyn rescue: 2%; TDP43 rescue: inconclusive; IDH1 R132H inh: 1%

Results for O=C(CSc1nc2ccccc2n1-c1ccccc1)Nc1ncc(Cl)cc1Cl ?
Abeta rescue: inactive; FUS yeast rescue: inactive; LDHA inh: -2; aSyn rescue: 8%; TDP43 rescue: 22µM*; IDH1 R132H inh: 5%

What do the screens show for `Cc1nn(C)c2c1c(C(F)(F)F)cc(=O)n2CC(=O)N1CCN(c2ccccc2F)CC1`?
Abeta rescue: inactive; FUS yeast rescue: inconclusive; LDHA inh: 3; TDP43 rescue: 22µM*; IDH1 R132H inh: 0%

What do the screens show for `COc1ccc(C(C#N)=Cc2ccc(OC)c(OC)c2)cc1`?
Abeta rescue: inactive; FUS yeast rescue: inactive; LDHA inh: 1; aSyn rescue: -3%; TDP43 rescue: inconclusive; IDH1 R132H inh: -2%

How did CCOc1ccc(NC(=O)C2CCN(c3ccc(C#N)cn3)CC2)cc1 do in these assays?
LDHA inh: -7

What do the screens show for `COc1ccccc1OCC(=O)N(Cc1ccc(-c2ccc(Cl)cc2)o1)C1CCS(=O)(=O)C1` (configuration not stated)?
LDHA inh: 6

How did COc1ccc(C(=O)NNC(=S)NC(=O)c2ccc(OC)cc2)cc1 do in these assays?
Abeta rescue: inconclusive; FUS yeast rescue: inactive; LDHA inh: 2; aSyn rescue: 13%; TDP43 rescue: 19%; IDH1 R132H inh: 11%

Results for COc1ccc(C(=O)NCC2OCCc3ccccc32)c(O)c1 (configuration not stated) ?
Abeta rescue: inactive; FUS yeast rescue: inactive; LDHA inh: 2; aSyn rescue: -12%; TDP43 rescue: 14µM*; IDH1 R132H inh: 9%

Results for CCCOc1ccc(C(=O)Nc2cc(-c3nc4ccccc4[nH]3)ccc2C)cc1 ?
Abeta rescue: inactive; FUS yeast rescue: inactive; LDHA inh: -1; TDP43 rescue: 13µM*; IDH1 R132H inh: 3%

What do the screens show for `CCn1cnc2c1c(=O)n(Cc1cccc(Br)c1)c(=O)n2Cc1ccccc1`?
Abeta rescue: inactive; FUS yeast rescue: inactive; LDHA inh: -4; aSyn rescue: 0%; TDP43 rescue: 22µM*; IDH1 R132H inh: -7%

What do the screens show for `COc1ccccc1CNC(=O)C(C)n1c(=O)cc(-c2ccccc2)c2c(C)nn(C)c21` (configuration not stated)?
Abeta rescue: inactive; FUS yeast rescue: inconclusive; LDHA inh: -5; TDP43 rescue: 16µM*; IDH1 R132H inh: -13%

What do the screens show for `O=C(/C=C/c1c(F)cccc1Cl)c1ccc(O)cc1`?
Abeta rescue: inconclusive; FUS yeast rescue: inactive; LDHA inh: -1; aSyn rescue: inconclusive; TDP43 rescue: 7.9µM*; IDH1 R132H inh: 3%

Results for O=C(Nc1nn(Cc2ccc(F)cc2)cc1Cl)c1nc2ncccn2n1 ?
LDHA inh: -3

Results for CC(C)=CC(=O)Nc1ccc(OCc2ccccc2)cc1 ?
Abeta rescue: inactive; FUS yeast rescue: inactive; LDHA inh: -5; aSyn rescue: -21%; TDP43 rescue: 13µM*; IDH1 R132H inh: -3%

How did CC1CCN(CC(=O)NCCC2=CCCCC2)CC1 do in these assays?
LDHA inh: -6

What do the screens show for `CNc1cncc(-c2cccc(OC)c2F)n1`?
Abeta rescue: inactive; FUS yeast rescue: inactive; LDHA inh: -5; aSyn rescue: 3%; TDP43 rescue: 28µM*

What do the screens show for `CCOc1ccc(S(=O)(=O)Nc2nc3ccccc3nc2Nc2ccc(C(=O)O)cc2)cc1`?
LDHA inh: 1

How did O=S(=O)(NCCO)c1ccc(I)cc1 do in these assays?
LDHA inh: 5

What do the screens show for `C#CCN(C[C@H]1[C@H](OC(=O)NCc2ccco2)[C@H](OC(=O)NCc2ccco2)C[C@H]2C(=O)N(c3ccccc3)C(=O)[C@@H]12)S(=O)(=O)c1ccc(C)cc1`?
Abeta rescue: inactive; FUS yeast rescue: 16µM*; LDHA inh: -8; aSyn rescue: 0%; TDP43 rescue: 0%; IDH1 R132H inh: -7%
